# FBPA Giardia inh: qHTS Assay for Inhibitors of Fructose-1,6-bisphosphate Aldolase from Giardia Lamblia | purified Giardia FBPA | 290,000 tested, 0.71% active | Potency, µM (series often up to 59.6 µM), for the others: top-dose activity, negative = inhibition, most hits filed as inhibitors | AID 2451, 2010 | A8B2U2; also: potency is read from the fitted curve at half-maximal effect; nearly all actives have a fitted effect of over 55% in size
# Target sequence (A8B2U2 whole entry, looked up): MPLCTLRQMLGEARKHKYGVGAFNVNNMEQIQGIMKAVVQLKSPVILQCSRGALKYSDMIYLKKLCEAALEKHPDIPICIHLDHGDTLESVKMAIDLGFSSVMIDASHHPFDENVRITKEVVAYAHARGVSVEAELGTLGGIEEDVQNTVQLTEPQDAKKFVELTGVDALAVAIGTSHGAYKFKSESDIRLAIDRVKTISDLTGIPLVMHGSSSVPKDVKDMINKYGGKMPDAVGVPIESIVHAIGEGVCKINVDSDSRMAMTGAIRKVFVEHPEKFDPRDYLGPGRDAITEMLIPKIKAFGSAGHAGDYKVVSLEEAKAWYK
#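 Giardia FBPA (40 nM reagent) was preincubated 10 min at RT with compound (up to 57.5 uM final), then substrate plus GAPDH/TPI/NAD/arsenate coupling system with diaphorase/resazurin was added; resorufin fluorescence (525/598 nm) was read after 20 min.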
# Pf growth 96h: Primary qHTS for delayed death inhibitors of the malarial parasite plastid, 96 hour incubation; P. falciparum luciferase reporter growth, 96 h; 320,000 tested, 6.9% active; Potency, µM (doses to about 28.7 µM), inactives show top-dose activity change, negative = inhibition, hits mostly inhibitors; AID 504834, 2011; also: potency is read from the fitted curve at half-maximal effect
#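 Delayed-death screen, second-generation endpoint: infected erythrocytes, 2% hematocrit, 0.05% parasitemia final; 96 hours at 37 C, 5% CO2; luciferase detection reagent; luminescence decrease equals reduced growth.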
# HCMV antiviral: qHTS Assay for inhibitors of the human cytomegalovirus (HCMV) | HFF cells, HCMV-luciferase reporter, 72 h; active compounds read low | activity change, negative = inhibition, % at 57.5 µM | 410,000 tested, 4.5% active; in the data active = activity change below about -60%; inconclusive = no clear call, values can overlap the other calls; inactive = above about -39%
#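 Inhibition of viral replication was scored as loss of reporter luminescence in HFFs infected with HCMV-luciferase (MOI 1 PFU/cell) for 72 h; compounds tested at 2 doses, normalized to buffer and Salinomycin controls.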
# Sm TGR block: qHTS Assay for the Inhibitors of Schistosoma Mansoni Peroxiredoxins | Schistosoma mansoni thioredoxin glutathione reductase (TGR), Q962Y6 | purified TGR, DTNB reduction, TNB absorbance 405 nm | Potency, µM (titrated, usually from 114 µM), without a hit: at the top dose activity change, negative = inhibition, most hits filed as inhibitors | 360,000 tested, 3% active | AID 485364, 2010; also: potency is read from the fitted curve at half-maximal effect; nearly all actives have a fitted effect of over 60% in size
#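 TGR 20 nM + NADPH 100 uM (dispensed conc.), cpd preinc 15 min RT; start with NADPH (500 uM addition) then DTNB (15 mM addition). Kinetic TNB absorbance, 405 nm filter. Four-parameter Hill fit across titration.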
# Pf growth 48h: Primary qHTS for delayed death inhibitors of the malarial parasite plastid, 48 hour incubation. 310,000 tested, 5.9% active. P. falciparum luciferase growth in erythrocytes, 48 h. Potency, µM (doses to about 28.7 µM), inactives show at the top dose activity change, negative = inhibition, actives largely listed as inhibitors; also: potency is read from the fitted curve at half-maximal effect
#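 A one-generation exposure of luciferase-tagged malaria parasites in RPMI 1640/Albumax erythrocyte culture, 37 C and 5% CO2. Inhibition is inferred from decreased luminescence after adding detection reagent.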
# Starred values were filed as active, the others as inactive; i = inactive; ? = inconclusive; · = no result given; ! = not confirmed by another sample; [ ] = remark or other dose. The list is not random: actives were taken first. Their share in the collection is about 14%. Unless noted, calls follow the shape of the dose curve; as a rule, active = well fitted curve in the direction sought with a large enough effect; inconclusive = small, poorly fitted or top-dose-only effect, or another doubt; inactive = no such curve, though single readings can be large; an effect the other way counts as inactive or inconclusive. % is scaled to controls: 0 for no effect and ±100 for the full control effect.
SMILES,FBPA Giardia inh,Pf growth 96h,HCMV antiviral,Sm TGR block,Pf growth 48h
COC(=O)C1=C(Nc2ccc(C)cc2)C=C(C)C(C(=O)OC)C1c1ccc(OC)cc1 (centres undefined),-4.8%,?,-3.1,0.7%,4.15µM*
COc1ccccc1NC(=O)CNc1ccc(F)c(Cl)c1,0.3%,14.7µM*,-8.1,-2.4%,?
Cc1ccc(S(=O)(=O)N(C)/N=C2/C(=O)N(CC(=O)O)c3ccccc32)cc1,5.1%,?,52.4,?,12.3%
O=C(c1cc(-c2ccc(O)cc2)on1)N1CCN(c2ccccc2)CC1,-2.5%,34.6%,-29.9,0.9%,12.3%
COc1ccc(NC(=S)NC(=O)CC(C)C)c(OC)c1,-0.1%,i,-24.6,39.8µM*,25.5%[5.75 µM]
Cn1cc(CN2CCC(n3nccc3NC(=O)Cc3ccccc3)CC2)cn1,·,0.0%,-20.4,-1.6%,-6.2%
Cc1nc2sccn2c(=O)c1S(=O)(=O)N1CCN(c2ccccc2)CC1,1.5%,14.1%,14.6,-14.2%,-8.5%
COc1ccccc1C(=O)Nc1ccc2c(c1)CCCN2C(=O)c1cccs1,-4.2%,1.5%,-60.4*,-5.4%,-3.4%
COc1ccc(Oc2nc(-c3ccccn3)ncc2OC)cc1,?,?,-24.7,21.9%,0.0%
COC(=O)[C@@H]1C[C@@]2(O)[C@@H](O)[C@@H](O)[C@@H](O)C[C@H]2N1Cc1cc(OC)cc(OC)c1,-1.0%,26.7%,-99.6*,-14.4%,40.1%
Cc1cc(S(=O)(=O)N2CCOCC2)ccc1OCC(=O)NCCN1CCOCC1,-3.5%,7.3%,-20.2,5.9%,18.7%
COc1cccc(CNC(=O)c2c(C)nn(-c3cccc(C)c3)c2-n2cccc2)c1,·,·,?,5.1%,·
COc1ccc(OC)c2[nH]c(=O)c(CCNS(=O)(=O)c3ccc(F)cc3)cc12,-1.7%,39.6%,-5.7,-6.2%,-23.6%
CC(C)(C)NC(=O)N1CCC(C(=O)O)CC1,·,·,10.2,13.0%,·
COc1cccc(-c2nc(CS(=O)(=O)CC(=O)N3CCN(c4ccccn4)CC3)c(C)o2)c1,4.1%,?,-16.2,50.1µM*,-2.0%
CC(=NNC(=S)N1CC2CCC(CC2)C1)c1ccccn1,·,·,-99.6*,·,·
CN(C)c1ccc(CNC(=O)c2csc(N3CCN(CCc4ccccc4)C3=O)n2)cc1,·,·,-1.3,·,·
CC1CCN(CC(=O)N2c3ccccc3CC2C)CC1 (centres undefined),-5.4%,0.586µM*,-2.4,-0.5%,11.3%
CCN(C(=S)NC(=O)c1ccccc1Br)C1CCCCC1,0.0%,?,-6.6,-6.2%,-18.4%
CCN(CC)S(=O)(=O)c1ccc(C(C)NC(=O)Cc2c[nH]c3ccccc23)cc1 (centres undefined),-5.5%,?,14.4,-1.6%,?
COc1cc(C(=O)OCC(=O)N2CCC(Cc3ccccc3)CC2)cc(OC)c1OC,·,-1.2%,·,?,-20.1%
CCCCn1nnnc1C(c1cc2ccccc2o1)N1CCN(c2ccccc2F)CC1 (centres undefined),·,·,8.8,·,·
O=C(/C=C\c1ccc2c(c1)OCO2)NC1CC(=O)N(c2ccc(F)cc2)C1 (centres undefined),·,·,36.3,10.8%,·
Cc1ccsc1C(=O)NC(C)c1ccccc1 (centres undefined),-6.3%,-23.6%,37.3,-2.8%,24.2%
Cc1cccc(NC(=O)CN2C(=O)S/C(=C\c3cc(C)n(C)c3C)C2=O)c1,-27.1%,16.3%,-62.5*,?,?
SMILES,FBPA Giardia inh,Pf growth 96h,HCMV antiviral,Sm TGR block,Pf growth 48h
Cc1c(Br)c([N+](=O)[O-])nn1CC(=O)Nc1ccc(C(C)C)cc1,-4.8%,0.0%,-19.7,0.7%,?
O=c1[nH]c2ccccc2n1C1CCN(C(c2cccc3ccccc23)c2nnnn2-c2ccc3c(c2)OCCO3)CC1 (centres undefined),·,·,-75.6*,·,·
CNC1=C(N(C(C)=O)c2ccc(Br)cc2)C(=O)c2ccccc2C1=O,?,0.0294µM*,-99.8*,-14.5%,0.0415µM*
COc1ccccc1N1CCN(C(=O)C(C)N(c2ccc(C)c(C)c2)S(C)(=O)=O)CC1 (centres undefined),1.2%,11.7µM*,-15.1,0.3%,?
Cc1ccc(S(=O)(=O)N2CCC(=O)N(C(COCc3cccc(Cl)c3)Cc3ccccc3)CC2)cc1 (centres undefined),-7.3%,10.4µM*,-16.3,-6.6%,8.28µM*
O=C(NCCc1cccc(Cl)c1)c1ccc(OC2CCN(Cc3ccccn3)CC2)cc1,13.7%,?,-71.0*,-27.3%,0.7%
COc1cc(-c2cc(C(=O)Nc3cccc(S(=O)(=O)N(C)C)c3)c3ccccc3n2)cc(OC)c1OC,-6.0%,?,2.4,2.6%,?
COc1ccc(C2=NN(C(=O)/C=C/c3ccccc3)C(c3ccccc3)C2)c(OC(C)=O)c1 (centres undefined),-1.6%,?,-31.3,5.1%,13.1µM*
Cc1ccc(NC(=O)NNC(=O)c2cccs2)cc1,3.5%,23.9%,15.7,0.3%,47.8%
O=C(CC[C@H]1O[C@@H](n2cnc3c(NC(=O)c4ccccc4)ncnc32)[C@H](O)[C@@H]1O)NCCc1cc2ccccc2[nH]1,·,·,7.3,·,·
CN(Cc1ccccc1)C(=O)c1ccc(CSc2nc3cccnc3n2Cc2ccccc2)cc1,·,·,-70.8*,4.4%,·
Cc1ccc(NC(=O)C[n+]2cc(-c3ccc(C)cc3)n3c2CCC3)cc1,-4.7%,1.85µM*,-7.9,-1.7%,6.57µM*
Nc1ncnc(N)c1NC(=O)c1ccccc1,·,·,-101.3*,·,·
O=C1COc2ccc(S(=O)(=O)N3CCN(c4ccccc4F)CC3)cc2N1,·,68.6%,-24.8,-1.5%,-17.1%
CC(C)[C@@H](CC(=O)N[C@@H]1CCCC[C@H]1C(=O)N[C@H](CC(=O)N[C@@H](CCC(=O)O)CC(=O)O)Cc1c[nH]c2ccccc12)NC(=O)C[C@H](Cc1ccccc1)NC(=O)[C@@H]1CCCC[C@H]1N,-17.7%,·,·,·,·
COc1ccc(OC)c(NC(=O)c2ccc(CN(c3cc(Cl)ccc3C)S(=O)(=O)c3ccccc3)cc2)c1,-4.8%,?,-38.5,0.0%,1.47µM*
CC(C)[C@H]1COCCS(=O)(=O)N1Cc1cccc(Cl)c1,2.5%,?,-18.4,4.1%,11.5%
COc1ccc(CCCO[C@@H](Cn2ccnc2)c2ccc(OC)cc2)cc1,-1.8%,·,·,·,·
CC(=O)Nc1ccc(Nc2ncnc3c2cnn3-c2ccccc2)cc1,-0.7%,106.0%,-3.5,12.9%,135.0%
CCOC(=O)C1(CC2CC2)CCN(C(=O)c2ocnc2C)CC1,1.9%,-1.0%,2.2,-9.2%,12.6%
Cc1cccc(N(Cc2ccccc2)C(=O)c2cc(S(=O)(=O)N3CCOCC3)ccc2Cl)c1,·,?,?,-1.2%,11.7µM*
CCO[C@@H]1OC(C(=O)N2CCN(Cc3ccccc3)CC2)=C[C@H](c2ccccc2)[C@H]1CCCO,-9.7%,?,6.2,-35.0%,?
CCOC(=O)c1ccc2c(c1)nc(COc1ccc(OC)cc1)n2CC,1.0%,9.28µM*,-19.9,-21.2%,·
Cc1cc(=O)[nH]c(SCC(=O)Nc2cccc(S(=O)(=O)N3CCOCC3)c2)n1,·,?,-13.4,-4.8%,-27.9%
O=C(Cc1cc(=O)[nH][nH]1)N/N=C/c1cccc(Cl)c1Cl,3.1%,?,-102.1*!,6.9%,?
COc1ccc(CNC(=O)c2cc(C3CC3)nc3c2cnn3C(C)C)cc1,·,14.7µM*,23.0,-4.3%,13.1µM*
CCOC(=O)N1CCN(C(=O)CSCC(=O)N=c2sc3ccccc3n2C)CC1,3.0%,?,·,15.8µM*,-18.2%

# High-throughput results from PubChem BioAssay.
